Screen size: about 290,000 compounds; about 11,000 (3.8%) were called active. The list comes from a sample in which actives are over-represented; it also holds similar structures and randomly drawn compounds. A number with no mark means an inactive call.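 The calls were made as follows: active = mean replicate inhibition above about 79%, with every replicate also reaching it (limit read from the data); inconclusive = only one of the two criteria met; inactive = mean below limit and not every replicate reaching it.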
target: FAD-linked sulfhydryl oxidase ALR (Homo sapiens) (UniProt P55789); assay: inhibitors of human ALR sulfhydryl oxidase, primary screen, biochemical, H2O2 detection, HRP-luminol luminescence, single point (AID 485317); conditions: purified ALR, DTT oxidation, active compounds read high, concentration not given here
Sequence (P55789 whole entry, looked up): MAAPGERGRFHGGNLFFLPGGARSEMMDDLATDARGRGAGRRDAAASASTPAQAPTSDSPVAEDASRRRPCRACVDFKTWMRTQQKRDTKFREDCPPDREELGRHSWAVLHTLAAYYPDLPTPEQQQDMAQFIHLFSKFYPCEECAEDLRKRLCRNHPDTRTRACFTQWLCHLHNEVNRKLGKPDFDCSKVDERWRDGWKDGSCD

`COc1cc(OC)c(C(=O)Nc2ccc(N(C)C)cc2)cc1OC` was tested, and the inhibition was 99.6% (active).
`COC(=O)CSc1ncnc2c1cnn2-c1ccc(C)cc1C` was tested, and the inhibition was 96.9% (active).
With `O=C1CSC(=S)N1c1ccc(O)cc1` the inhibition was 91.3% (active).
With `NC(=O)c1c(Nc2nc3c(F)cccc3s2)sc2c1CCCC2` the inhibition was 87.1% (active).
In the case of `O=C1CC(NNc2ccccc2)C(=O)N1c1cccc(Cl)c1` (stereo not given), the inhibition is reported as 98% (active).
`Cc1nc2cc(NCc3cccs3)ccc2n1C` was tested, and the inhibition was 84% (active).
In the case of `CC1=C/C(=N\OS(=O)(=O)c2ccccc2)C=CC1=O`, the inhibition is reported as 98.9% (active).
`COC1=C/C(=C/c2c(N)n3nc(CC(=O)N4CCOCC4)sc3nc2=O)C=CC1=O` was tested, and the inhibition was 99.1% (active).
For `O=C(N/N=C/c1ccc(O)c(O)c1)C1c2ccccc2Oc2ccccc21`, the inhibition was 99% (active).
For `CC(=N\NC(=O)c1cc(Br)ccc1O)/C(=N/O)C(=O)Nc1ccccc1`, the inhibition was 85.8% (active).
With `CC(C)(C)NC(=O)CSC(=Nc1ccccc1F)NC#N` the inhibition was 98.7% (active).
With `Cc1ccc(NC2CCCN(C(=O)CCc3cn[nH]c3)C2)cc1C` (stereo not given) the inhibition was 98.7% (active).

Point of comparison: `O=S(=O)(ON(c1ccccc1)S(=O)(=O)c1ccccc1)c1ccccc1`, inhibition -14.1%. Against it:
- COc1cc(OC)c(C(=O)Nc2ccccc2-c2ccccc2)cc1OC — higher, -1.64%
- COc1ccc(Cl)cc1C(=O)Nc1ccc(N(C)C(C)=O)cc1 — higher, -1.72%
- Cc1ccccc1SCC(=O)OCC(=O)N1CC(=O)Nc2ccccc21 — higher, -7.18%
- Cc1ccc(-n2ncc3c(=O)[nH]cnc32)c(C)c1 — higher, -6.83%
- COc1ccc(-n2ncc3c(SCC(=O)NNC(C)=O)ncnc32)cc1 — higher, -1.15%
- CCOC(=O)C1CCCN(C(=O)c2ccc(C)c(S(=O)(=O)N3CCCCC3)c2)C1 (stereo not given) — higher, -0.131%
- COc1cc(N2C(=O)CSC2=S)cc(OC)c1OC — higher, 3.65%
- O=C1CSC(=S)N1c1ccc(Cl)c(Cl)c1 — higher, 38.1%
- CCOc1ccccc1OCC(=O)Nc1ccccc1C(=O)NC1CC1 — higher, 20.6%
- CCOc1ccc(C(C)NC(=O)CN2C(=O)NC3(CCCCC3)C2=O)cc1OCC (stereo not given) — lower, -15.6%
- COc1cccc(OC)c1C(=O)Nc1sc2c(c1C(N)=O)CCCC2 — higher, -6.93%
- NC(=O)c1c(NC(=O)CSc2nnc(-c3ccco3)n2N)sc2c1CCCC2 — higher, 9.78%
- O=C(NCc1ccc(Cl)cc1)C(=O)NCC1CCCN1S(=O)(=O)c1cccs1 (stereo not given) — higher, -0.71%
- Cc1ccc(NC(=O)c2cnc(SCC(=O)NCC3CCCO3)n(C)c2=O)cc1 (stereo not given) — higher, -10.7%
- Cc1nc(-c2ccc(F)cc2)c(CC(=O)Nc2cc(S(=O)(=O)N3CCCCC3)ccc2C)s1 — higher, -9.47%
- O=C(NNC1CC(=O)N(c2cccc(Cl)c2)C1=O)c1cccnc1 (stereo not given) — higher, 11.7%
- O=C1CC(c2ccccc2)C(=O)N1c1cccc(O)c1 (stereo not given) — higher, 14.5%
- COc1cc(C(=O)NC2CCN(C)CC2)ccc1Nc1ncc2c(n1)N(C1CCC(O)CC1)CCC(=O)N2C (stereo not given) — higher, -1.63%
- CCN1C(=O)[C@H]2[C@@H](c3ccc(SC4CCCCC4)c(OC)c3)N[C@@](Cc3ccccc3)(C(=O)OC)[C@H]2C1=O — higher, -5.65%
- COc1ccc(CCC(=O)c2ccc(OC)cc2)cc1 — lower, -20.1%
- Cc1nc2cc(NC(=O)NC3CC3)ccc2n1C — higher, 50.8%
- Cc1nc2cc(NC(=O)Nc3cccc(F)c3)ccc2n1C — higher, -7.89%
- O=C(N=C1SC2CS(=O)(=O)CC2N1c1ccccc1)c1ccccc1 (stereo not given) — higher, -1.67%
- CC1(c2ccccc2)NC(=O)N(CC(=O)N2CC(=O)Nc3ccccc32)C1=O (stereo not given) — higher, -7.27%
- COc1ccc2c(c1)O/C(=C\c1ccccc1O)C2=O — higher, 0.703%
- CCCCCN(C(=O)CCC(=O)OCC(=O)NC1CCC(C)CC1)c1c(N)n(CCCC)c(=O)[nH]c1=O (stereo not given) — higher, -10.8%
- COc1ccc(OCC(=O)N2CCOCC2)cc1 — higher, -7.03%
- C=CCC1=C/C(=C\c2c(N)n3nc(CC(=O)N4CCOCC4)sc3nc2=O)C=C(OC)C1=O — higher, 54.3%
- O=C(Cc1ccc(S(=O)(=O)N2CCOCC2)s1)N1CCN(c2ccc(C(F)(F)F)cc2[N+](=O)[O-])CC1 — higher, -1.8%
- COc1ccccc1-c1sc2ccccc2c1-c1ccc(Br)nc1 — higher, -3.77%
- CC1CCCCC1NC(=O)c1cc(=O)[nH]c2ccccc12 (stereo not given) — lower, -38.4%
- CCC(C)(C)NC(=O)C1c2ccccc2Oc2ccccc21 — higher, -6.09%
- CCCCCNC(=O)C1c2ccccc2Oc2ccccc21 — higher, -7.1%
- CSCCC(NC(=O)COc1ccccc1)C(=O)N(C)CC(=O)Nc1ccc(C)cc1 (stereo not given) — higher, -1.79%
- COc1cccc(CNC(=O)CN2C(=O)NC(Cc3ccccc3)(c3ccccc3)C2=O)c1 (stereo not given) — higher, -2.85%
- CC(C)c1ccc(/C=C/C(=O)NCCCN2CCOCC2)cc1 — higher, 3.5%
- O=C1[C@H]2[C@@H](c3ccc(F)cc3)N3C(=O)N(c4ccc(C(F)(F)F)cc4)C(=O)[C@@]3(Cc3ccccc3)[C@H]2C(=O)N1C1CCCCC1 — higher, 2.08%
- CC(=O)N/N=C(\C)c1ccc(Br)cc1Br — higher, -9.48%
- CC(C)/C=N/NC(=O)c1cc(Br)ccc1O — higher, 44.3%
- COc1ccc(-c2sc3ccc(OC)cc3c2C#Cc2ccccn2)cc1 — higher, 0.498%
- O=C(COc1coc(CN2CCN(c3ccccc3F)CC2)cc1=O)N1CCc2ccccc21 — higher, -0.38%
- COc1ccccc1-n1ccnc1SCC(=O)NC(C)(C)C — higher, 17.9%
- Cc1ccccc1CSCC(=O)NC(=O)NC(C)(C)C — lower, -23.2%
- COc1cc(C(C)=O)ccc1OC(C)C(=O)Nc1ccc(S(=O)(=O)N2CCCC2)cc1 (stereo not given) — higher, -9.52%
- O=C(CSc1ncnc2sccc12)NC1CCS(=O)(=O)C1 (stereo not given) — higher, -0.589%
- COc1ccccc1CN1CC(C(=O)NCCc2cn[nH]c2)CCC1=O (stereo not given) — higher, -0.59%
- Cn1cc(CCC(=O)N2CCCC(C(=O)c3ccc(C(C)(C)C)cc3)C2)cn1 (stereo not given) — lower, -21%
